# Measurements taken from PubChem BioAssay AID1159580 (chemical genetic matrix, 2015).
# Out of some 5,500 compounds screened, about 2,000 (36%) were called active. Inconclusive results (about 18%) are left out. Some of the results follow. A number with no mark means an inactive call. Rule as the data show it: active = normalized growth mostly below about 0.91 (no sharp cut-off); inconclusive = no clear call, values can overlap the other calls; inactive = mostly above about 0.92.
# Assay: chemical genetic growth profiling, strain panel (AID 1159580);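 also: tested at 20 µM; growth read once vehicle control cultures reached saturation at 30 °C; 1 = growth at the plate median or of vehicle wells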
# Conditions: growth OD
structure (smiles),measurement,setting,value
CC(=O)O[C@H]1C(=O)[C@@]2(C)C([C@H](OC(=O)c3ccccc3)[C@]3(O)C[C@H](OC(=O)[C@H](O)[C@@H](NC(=O)c4ccccc4)c4ccccc4)C(C)=C1C3(C)C)[C@]1(OC(C)=O)CO[C@@H]1C[C@@H]2O (stereo partly specified),normalized growth,"S. cerevisiae deletion strains, locus YJR066W, strain TOR1, stronger effect = lower value",0.943
same,normalized growth,"S. cerevisiae deletion strains, locus YJR075W, strain HOC1, stronger effect = lower value",1.04
same,normalized growth,"S. cerevisiae deletion strains, locus YKL009W, strain mrt4, stronger effect = lower value",0.636 (active)
same,normalized growth,"S. cerevisiae deletion strains, locus YKL068W, stronger effect = lower value",0.781 (active)
same,normalized growth,"S. cerevisiae deletion strains, locus YKL085W, strain MDH1 (second series), stronger effect = lower value",0.884 (active)
same,normalized growth,"S. cerevisiae deletion strains, locus YKL085W, strain MDH1, stronger effect = lower value",0.884 (active)
same,normalized growth,"S. cerevisiae deletion strains, locus YKL160W, strain elf1, stronger effect = lower value",1.01
same,normalized growth,"S. cerevisiae deletion strains, locus YKL190W, strain CNB1, stronger effect = lower value",1.02
same,normalized growth,"S. cerevisiae deletion strains, locus YKR026C, strain gcn3, stronger effect = lower value",0.999
same,normalized growth,"S. cerevisiae deletion strains, locus YKR091W, strain srl3, stronger effect = lower value",1
same,normalized growth,"S. cerevisiae deletion strains, locus YLL001W, strain dnm1, stronger effect = lower value",1.05
same,normalized growth,"S. cerevisiae deletion strains, locus YLL026W, stronger effect = lower value",0.993
same,normalized growth,"S. cerevisiae deletion strains, locus YLL041C, strain sdh2, stronger effect = lower value",0.979
same,normalized growth,"S. cerevisiae deletion strains, locus YLR027C, strain aat2, stronger effect = lower value",0.97
same,normalized growth,"S. cerevisiae deletion strains, locus YLR039C, strain RIC1, stronger effect = lower value",1.06
same,normalized growth,"S. cerevisiae deletion strains, locus YLR058C, strain SHM2, stronger effect = lower value",1.03
same,normalized growth,"S. cerevisiae deletion strains, locus YLR102C, strain apc9, stronger effect = lower value",1.03
same,normalized growth,"S. cerevisiae deletion strains, locus YLR113W, strain HOG1, stronger effect = lower value",0.945
same,normalized growth,"S. cerevisiae deletion strains, locus YLR221C, strain rsa3, stronger effect = lower value",1.03
same,normalized growth,"S. cerevisiae deletion strains, locus YLR258W, strain gsy2, stronger effect = lower value",0.997
same,normalized growth,"S. cerevisiae deletion strains, locus YLR262C, strain YPT6 (second series), stronger effect = lower value",1.02
same,normalized growth,"S. cerevisiae deletion strains, locus YLR262C, strain YPT6, stronger effect = lower value",1.15
same,normalized growth,"S. cerevisiae deletion strains, locus YLR268W, strain sec22, stronger effect = lower value",1.06
same,normalized growth,"S. cerevisiae deletion strains, locus YLR320W, strain mms22, stronger effect = lower value",1.01
same,normalized growth,"S. cerevisiae deletion strains, locus YLR330W, strain CHS5, stronger effect = lower value",1.03
same,normalized growth,"S. cerevisiae deletion strains, locus YLR342W, strain FKS1 (second series), stronger effect = lower value",1.06
same,normalized growth,"S. cerevisiae deletion strains, locus YLR342W, strain FKS1, stronger effect = lower value",1
same,normalized growth,"S. cerevisiae deletion strains, locus YLR357W, strain rsc2, stronger effect = lower value",1
same,normalized growth,"S. cerevisiae deletion strains, locus YLR370C, strain arc18, stronger effect = lower value",1.02
same,normalized growth,"S. cerevisiae deletion strains, locus YLR371W, strain rom2, stronger effect = lower value",1.03
same,normalized growth,"S. cerevisiae deletion strains, locus YLR384C, strain iki3, stronger effect = lower value",0.982
same,normalized growth,"S. cerevisiae deletion strains, locus YLR418C, strain cdc73, stronger effect = lower value",1.25 [resistant] (active)
same,normalized growth,"S. cerevisiae deletion strains, locus YML016C, strain PPZ1, stronger effect = lower value",1.03
same,normalized growth,"S. cerevisiae deletion strains, locus YML032C, strain rad52, stronger effect = lower value",1.05
same,normalized growth,"S. cerevisiae deletion strains, locus YML120C, strain ndi1, stronger effect = lower value",1.02
same,normalized growth,"S. cerevisiae deletion strains, locus YML124C, strain tub3, stronger effect = lower value",1.11 [resistant] (active)
same,normalized growth,"S. cerevisiae deletion strains, locus YMR058W, strain fet3, stronger effect = lower value",0.968
same,normalized growth,"S. cerevisiae deletion strains, locus YMR078C, strain ctf18, stronger effect = lower value",1.1 [resistant] (active)
same,normalized growth,"S. cerevisiae deletion strains, locus YMR125W, strain sto1, stronger effect = lower value",1.01
same,normalized growth,"S. cerevisiae deletion strains, locus YMR129W, stronger effect = lower value",0.987
same,normalized growth,"S. cerevisiae deletion strains, locus YMR205C, strain PFK2, stronger effect = lower value",1.02
same,normalized growth,"S. cerevisiae deletion strains, locus YMR223W, strain ubp8, stronger effect = lower value",1.12 [resistant] (active)
same,normalized growth,"S. cerevisiae deletion strains, locus YMR231W, strain pep5, stronger effect = lower value",0.983
same,normalized growth,"S. cerevisiae deletion strains, locus YMR263W, strain SAP30, stronger effect = lower value",1.06
same,normalized growth,"S. cerevisiae deletion strains, locus YMR307W, strain GAS1, stronger effect = lower value",1.09
same,normalized growth,"S. cerevisiae deletion strains, locus YNL067W, strain RPL9B, stronger effect = lower value",1.02
same,normalized growth,"S. cerevisiae deletion strains, locus YNL071W, strain lat1, stronger effect = lower value",0.972
same,normalized growth,"S. cerevisiae deletion strains, locus YNL128W, strain TEP1, stronger effect = lower value",1.05
same,normalized growth,"S. cerevisiae deletion strains, locus YNL153C, strain GIM3, stronger effect = lower value",1.03
same,normalized growth,"S. cerevisiae deletion strains, locus YNL183C, strain NPR1, stronger effect = lower value",0.952
same,normalized growth,"S. cerevisiae deletion strains, locus YNL209W, strain ssb2, stronger effect = lower value",1.01
same,normalized growth,"S. cerevisiae deletion strains, locus YNL233W, strain BNI4, stronger effect = lower value",1.02
same,normalized growth,"S. cerevisiae deletion strains, locus YNL248C, strain rpa49, stronger effect = lower value",0.783 (active)
same,normalized growth,"S. cerevisiae deletion strains, locus YNL250W, strain rad50, stronger effect = lower value",0.921
same,normalized growth,"S. cerevisiae deletion strains, locus YNL271C, strain bni1, stronger effect = lower value",1
same,normalized growth,"S. cerevisiae deletion strains, locus YNL298W, strain CLA4, stronger effect = lower value",0.941
same,normalized growth,"S. cerevisiae deletion strains, locus YNL307C, strain MCK1, stronger effect = lower value",1.03
same,normalized growth,"S. cerevisiae deletion strains, locus YNL322C, strain KRE1 (second series), stronger effect = lower value",0.986
same,normalized growth,"S. cerevisiae deletion strains, locus YNL322C, strain KRE1, stronger effect = lower value",1.03
same,normalized growth,"S. cerevisiae deletion strains, locus YNR049C, strain mso1, stronger effect = lower value",1
same,normalized growth,"S. cerevisiae deletion strains, locus YNR052C, strain pop2, stronger effect = lower value",1.09 [resistant] (active)
same,normalized growth,"S. cerevisiae deletion strains, locus YOL006C, strain TOP1, stronger effect = lower value",1.01
same,normalized growth,"S. cerevisiae deletion strains, locus YOL012C, strain htz1",2.06
same,normalized growth,"S. cerevisiae deletion strains, locus YOL147C, strain pex11, stronger effect = lower value",1.05
same,normalized growth,"S. cerevisiae deletion strains, locus YOR001W, strain rrp6, stronger effect = lower value",0.902
same,normalized growth,"S. cerevisiae deletion strains, locus YOR061W, strain CKA2, stronger effect = lower value",1.03
same,normalized growth,"S. cerevisiae deletion strains, locus YOR069W, strain VPS5, stronger effect = lower value",1.02
same,normalized growth,"S. cerevisiae deletion strains, locus YOR070C, strain gyp1, stronger effect = lower value",0.995
same,normalized growth,"S. cerevisiae deletion strains, locus YOR080W, strain dia2, stronger effect = lower value",1.01
same,normalized growth,"S. cerevisiae deletion strains, locus YOR083W, strain WHI5, stronger effect = lower value",1.01
same,normalized growth,"S. cerevisiae deletion strains, locus YOR106W, strain vam3, stronger effect = lower value",0.987
same,normalized growth,"S. cerevisiae deletion strains, locus YOR136W, strain idh2, stronger effect = lower value",1.1 [resistant] (active)
same,normalized growth,"S. cerevisiae deletion strains, locus YOR144C, strain elg1, stronger effect = lower value",1.1 [resistant] (active)
same,normalized growth,"S. cerevisiae deletion strains, locus YOR231W, strain MKK1, stronger effect = lower value",0.964
same,normalized growth,"S. cerevisiae deletion strains, locus YOR265W, strain rbl2, stronger effect = lower value",0.999
same,normalized growth,"S. cerevisiae deletion strains, locus YOR270C, strain vph1, stronger effect = lower value",0.866
same,normalized growth,"S. cerevisiae deletion strains, locus YOR290C, strain snf2, stronger effect = lower value",1.02
same,normalized growth,"S. cerevisiae deletion strains, locus YOR316C, strain cot1, stronger effect = lower value",1.06
same,normalized growth,"S. cerevisiae deletion strains, locus YPL051W, strain arl3, stronger effect = lower value",0.987
same,normalized growth,"S. cerevisiae deletion strains, locus YPL055C, strain LGE1, stronger effect = lower value",1.1
same,normalized growth,"S. cerevisiae deletion strains, locus YPL078C, strain atp4, stronger effect = lower value",0.956
same,normalized growth,"S. cerevisiae deletion strains, locus YPL106C, strain sse1, stronger effect = lower value",1.04
same,normalized growth,"S. cerevisiae deletion strains, locus YPL240C, strain hsp82, stronger effect = lower value",0.994
same,normalized growth,"S. cerevisiae deletion strains, locus YPL241C, strain CIN2, stronger effect = lower value",1.04
same,normalized growth,"S. cerevisiae deletion strains, locus YPL256C, strain CLN2, stronger effect = lower value",1.1
same,normalized growth,"S. cerevisiae deletion strains, locus YPR119W, strain clb2, stronger effect = lower value",1.03
same,normalized growth,"S. cerevisiae deletion strains, locus YPR141C, strain kar3, stronger effect = lower value",0.94
same,normalized growth,"S. cerevisiae deletion strains, locus YPR163C, strain tif3, stronger effect = lower value",1.05
same,normalized growth,"S. cerevisiae deletion strains, locus YPR167C, strain met16, stronger effect = lower value",1.08 [resistant] (active)
same,normalized growth,"S. cerevisiae deletion strains, strain wtn01, stronger effect = lower value",1.09
same,normalized growth,"S. cerevisiae strains, strain wild type, stronger effect = lower value",0.995
